Only some compounds are listed: those with a hit (about 3.7% of all), similar ones and a draw of the others.
Anthrax LF prot: anthrax lethal factor protease inhibition. multiplex microsphere protease cleavage assay, LF. 360,000 tested, 0.12% active. inhibition, % at 10 µM. P15917; note: plate controls were buffer without enzyme for full effect and enzyme alone for no effect
MazF activator: MazEF (E. coli) toxin RNase activation; P0AE70; FAM/BHQ RNA-DNA oligo cleavage fluorescence, 5 h; activation, % at 20 µM; 350,000 tested, 0.32% active; AID 504720; in the data active = activation above about 50%
Target sequence (P0AE70 whole entry, looked up): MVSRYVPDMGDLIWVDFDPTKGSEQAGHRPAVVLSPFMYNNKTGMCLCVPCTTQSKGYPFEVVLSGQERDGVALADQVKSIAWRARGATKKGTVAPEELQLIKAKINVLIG
BoNT-A LC inh2: BoNT A light chain protease inhibition; multiplex microsphere protease substrate cleavage, flow cytometry; inhibition, % at 10 µM; 360,000 tested, 0.17% active; AID 588499; note: plate controls were buffer without enzyme for full effect and enzyme alone for no effect
Autofluor counter: flagged as autofluorescent in microsphere protease counterscreen | compound autofluorescence counterscreen, microsphere flow cytometry; active compounds read high | fluorescence intensity (concentration not given with the values) | 360,000 tested, 3.1% active | AID 624483; in the data active = fluorescence intensity above about 16000; inconclusive = no clear call, values can overlap the other calls
BoNT-F LC inh: BoNT F light chain protease inhibition. inhibition, % at 10 µM. 360,000 tested, 0.22% active. AID 588497. Multiplex microsphere protease cleavage assay, flow cytometry; in the data active = inhibition above about 35%, passing the limit was not always enough; inconclusive = no clear call, values can overlap the other calls; note: plate controls were buffer without enzyme for full effect and enzyme alone for no effect
Active calls of the source: *; ? = inconclusive; · = no result shown. Cut-off read from the data, not from the text of the source, unless noted: active = inhibition above about 30%; inconclusive = no clear call, values can overlap the other calls; inactive = below that.

SMILES	Anthrax LF prot	MazF activator	BoNT-A LC inh2	Autofluor counter	BoNT-F LC inh
O=C(/C=C/Nc1cccc(C(F)(F)F)c1)C(F)(F)F	-1	-8	?	20521*	1
CC(=O)NS(=O)(=O)c1ccc(NC(=S)NC(=O)C2CCC2)cc1	0	-4	2	5326	-6
Cc1cccc(C)c1OCc1cc(C(=O)N2CCN(c3ccc(F)cc3)CC2)no1	2	-2	1	4203	11
COCCCNC(=S)Nc1ccc2c(c1)OCCO2	-2	6	0	2458	-3
O=C(CSc1nc2ccccc2s1)NC(=O)NCc1ccco1	-10	-5	0	22313*	0
Cc1ccc(NC(=O)CSc2nnc(C)n2C2CC2)cc1S(=O)(=O)N1CCOCC1	-4	-1	-5	?	-15
COc1ccccc1-n1c(SCC(N)=O)nnc1-c1ccccc1	-3	0	-1	3413	-8
Cc1ccc(-c2noc(CSc3nnc(-c4ccncc4)n3-c3ccc(C)cc3)n2)cc1	0	2	-7	24919*	-11
O=C(COC(=O)c1cc(Cl)ccc1[N+](=O)[O-])NCc1ccc(Cl)cc1Cl	-5	0	0	11515	-9
CCNC(=O)CC1C(=O)N(c2ccccc2)C(=O)N1CCc1ccc(OC)c(OC)c1 (centres undefined)	0	-10	?	22965*	2
CCN1C/C(=C/c2ccc(N3CCOCC3)cc2)C(=O)/C(=C/c2ccc(N3CCOCC3)cc2)C1	22	-178	37*	4303	-8
COc1ccc(NC(=O)C2CC(=O)OC2c2ccccc2)cc1 (centres undefined)	0	0	5	2428	30
COC(=O)C1CCN(C(=O)c2ccc(NC(C)=O)cc2)CC1	-1	11	-3	22006*	-4
CCOC(=O)c1oc2ccccc2c1NC(=O)CCl	-3	4	0	3651	?
CC(C)C[C@H](NC(=O)N1CCN(c2ccccc2)CC1)C(=O)O	-5	0	-1	11082	-9
CC(=O)c1cccc(NC(=O)NCc2cccnc2)c1	-1	5	0	20530*	0
O=C(Nc1cccc(-c2nc3ccccc3[nH]2)c1)c1ccco1	-8	5	-4	25261*	-7
C=CCn1c(C)cc(C(=O)CSc2nc3ccccc3[nH]2)c1C	-3	1	?	23335*	1
CC1(C(=O)CSc2nc3ccccc3s2)CCC(=O)O1 (centres undefined)	0	4	1	2988	3
Cc1ccc(-c2nn3c(C)nnc3s2)cc1NC(=O)c1ccc(-c2ccc(Cl)cc2Cl)o1	2	-242	?	16181*	2
O=C(NCc1cccc(C(F)(F)F)c1)C1CCN(c2ncccn2)CC1	1	0	1	22251*	2
CN(C)C(=C(C#N)C#N)N1CCN(c2ccc(Cl)cc2)CC1	5	1	0	4303	1
CC1CC(C)CN(S(=O)(=O)N2CCCC(C(=O)NCCCN3CCCCC3C)C2)C1 (centres undefined)	1	6	0	5870	4
CCOc1ccc(C(CC(=O)O)NC(=O)C23CC4CC(CC(C4)C2)C3)cc1 (centres undefined)	0	3	-5	21930*	-7
COc1ccccc1N1CCN(C(=O)CSc2nc3ccccc3[nH]2)CC1	-2	1	0	11200	-4
SMILES	Anthrax LF prot	MazF activator	BoNT-A LC inh2	Autofluor counter	BoNT-F LC inh
CC(C)c1ccc(S(=O)(=O)N2CCN(C(=O)C3CCCC3)CC2)cc1	-12	-4	-1	3857	-22
Cc1ccc(Nc2ncccc2C(=O)NCc2cccs2)c(C)c1	-4	5	?	21631*	-10
O=C(NC1CCN(C(=O)Nc2ccc(F)cc2)CC1)c1ccccc1F	-1	4	-2	3735	-11
CC1(O)c2ccccc2C(=O)N1Cc1ccccc1 (centres undefined)	1	5	-2	17655*	-2
O=C(CC(Cc1ccccc1)C(=O)O)Nc1cccc(C(F)(F)F)c1 (centres undefined)	-2	0	-3	2920	3
CCCCCCCCNS(=O)(=O)CCNCc1ccccc1OC	-5	1	0	3967	-16
CCOC(=O)C1=CC(=O)CC(C)(C)O1	1	16	0	3848	2
CCOc1ccc(NC(=O)CN(c2ccc(OC)cc2)S(=O)(=O)c2cccs2)cc1	6	-41	0	2648	-11
O=C(N/C(=C\c1ccc(Br)cc1)C(=O)N1CCOCC1)c1ccccc1Cl	0	3	2	5612	-9
CC(=O)NC(c1ccccc1)c1nc(-c2cccc(F)c2)cs1 (centres undefined)	-6	·	-2	4294	-23
COc1ccc(-c2[nH]nc3c2C(c2ccsc2)C(C#N)=C(N)O3)cc1 (centres undefined)	-4	1	-1	16667*	-4
CC(=O)Nc1nonc1NC(=O)CSc1nc2ccccc2o1	-2	0	0	22359*	0
Cn1c(=O)c2c(-c3ccccc3)n(-c3cccc(O)c3)cc2n(C)c1=O	-12	·	-1	6107	-14
COc1ccc(-c2cc(C(=O)Nc3ccccc3SC)no2)cc1OC	-3	-12	2	23175*	-1
Cc1ccc(OCC(=O)NNC(=O)c2ccc3c(=O)n4c(nc3c2)CCC4)cc1	-4	0	1	5806	-11
O=C(OCc1cn([C@@H]2CN(CC3CCCCC3)[C@@H](c3ccccc3)C[C@H]2O)nn1)c1ccccc1	-9	1	0	3165	-3
CC1(C)C/C(=N\NC(=S)Nc2ccccc2F)c2cc(O)ccc2O1	-7	13	-1	4219	-13
Cc1ccc(-c2cc(C(=O)NCc3ccco3)no2)cc1	-8	-4	?	8560	-15
Cc1[nH]c(=O)[nH]c(=O)c1NC(=O)c1cccs1	-6	7	2	21903*	2
COc1ccc(C(O)c2nc(-c3cc(F)cc(F)c3)cs2)cc1 (centres undefined)	-3	·	0	4144	-1
CCOC(=O)N1CCN(c2ncnc3nc[nH]c23)CC1	-2	2	0	5296	-5
CCN(CC)S(=O)(=O)c1cccc(-n2c(O)c(C=Nc3ccccc3C(=O)O)c3ccccc3c2=O)c1	-10	-2	-2	5620	-5
O=C(Nc1ccccc1)c1ccc(N2CCN(c3ccccn3)CC2)c(S(=O)(=O)N2CCOCC2)c1	-2	-8	-1	16676*	-1
NS(=O)(=O)c1cccc(NC(=O)COC(=O)CNC(=O)c2ccc(-c3ccccc3)cc2)c1	1	2	3	7473	1
CCOC(=O)c1nc(C)n(-c2cc(Cl)ccc2Cl)n1	-1	-7	1	19905*	2
O=C(Nc1nc(-c2ccccc2Cl)cs1)c1cccnc1	0	20	0	20683*	1

Source: PubChem (several laboratories)
